This is part of a sample that, as a whole, favours compounds with a hit. Of some 83,000 tested, about 20% had one in any assay.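 Cells were grown in 96-well plates and exposed to the test compound at a single concentration for 48 hours; results are reported as percent growth, with values below 10 considered active.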 Unmarked numbers belong to inactive results. Activity calls are given as the source filed them.
System: MDA-MB-468 breast
Assay: NCI-60 one-dose screen, 48 h (100 = growth as untreated, 0 = no growth, -100 = all killed)
Settings: 10 µM unless noted

Structure (SMILES)	growth
COc1cc(OC)cc(-c2cc(-c3c[nH]c4ccccc34)nc(-c3c[nH]c4ccccc34)c2C#N)c1	92.2%
O=C1/C(=C/c2ccccc2)CN(C(=O)c2cccnc2)C/C1=C\c1ccccc1	-49.2% (active)
CC(=O)OC[C@]12CC[C@@H](C(=O)/C=C/c3cccnc3)[C@@H]1[C@H]1CC[C@@H]3[C@@]4(C)CC[C@H](OC(C)=O)C(C)(C)[C@@H]4CC[C@@]3(C)[C@]1(C)CC2	-44% (active)
COc1cc(OC)cc(-c2cncn2-c2ccc(-c3nc4cc(OC)cc(OC)c4s3)cc2)c1	4% (active)
O=c1cc(-c2ccccc2)[nH]c2ncc(-c3ccc(F)cc3)n12	83%
CC(C)C(=O)Cc1cnccn1	119%
O=C(Nc1ccc(Cl)cc1)C1=NCCCCN1	111%
COc1cc(NC(=O)CCl)ccc(=O)c1	75.6%
CCOc1cc(Br)c(C(C)NC(=O)c2cccc(OC)c2)cc1OCC (stereo not given)	52.6%
Cc1ccc(-n2c3c(c(-c4ccccc4)c2-c2ccccc2)C2=NCCN2C=N3)cc1	81.8%
CCCCCC(=O)O[C@]1(C(C)=O)CCC2C3CCC4=CC(=O)CC[C@]4(C)C3CC[C@@]21C (stereo not given in full)	-2.63% (active)
COc1ccc(-c2nc(/C=N/Nc3cc(C)nc4ccc(Cl)cc34)c(C)o2)cc1	-73.7% (active)
COc1ccc(SC2c3cc(OC)c(OC)cc3Oc3nc(N)c(C#N)c(N)c32)cc1 (stereo not given)	-40.7% (active)
CC[C@@]12C=CCN3CC[C@]4(c5cc(NC(=O)COc6cc(OCC(=O)Nc7cc8c(cc7OC)N(C)[C@H]7[C@@](O)(C(=O)OC)[C@H](OC(C)=O)[C@]9(CC)C=CCN%10CC[C@]87[C@@H]%109)cc7oc(-c8ccccc8)cc(=O)c67)c(OC)cc5N(C)[C@@H]4[C@](O)(C(=O)OC)[C@H]1OC(C)=O)[C@H]32	72%
N#C/C(=C\c1ccccn1)c1nc2cc(Cl)ccc2s1	55.5%
CC(=O)n1c2ccccc2c2ccccc21	105%
O=Cc1ncc(-c2ccc(C(F)(F)F)cc2)c(NC2CCCCCC2)n1	2.41% [100 µM] (active)
Cc1cnc2nc(NN)[nH]n12	91%
CN(C)c1ccc(/C=C\N=Nc2ccc(Br)cc2)cc1	106%
C#CCn1cnc2c(Nc3cccc(NC(=O)CCl)c3)ncnc21	23.5%

Structure (SMILES)	growth
COc1cc(OC)c(/C=C/C(=O)c2c(OC)cccc2OC)c(OC)c1	-15.6% (active)
O=C(Cc1ccc(F)c(Cl)c1)Nc1cc(C2(C(F)(F)F)CC2)nn1CC1CCCCC1	-13.1% (active)
O=C(O)C(Cc1ccccc1)N1C(=O)/C(=C/C(Cl)=C/c2ccc([N+](=O)[O-])cc2)SC1=S (stereo not given)	-12.8% (active)
COc1ncc(-c2ccc3nccc(C#CCN4CCN(S(C)(=O)=O)CC4)c3c2)cc1NS(=O)(=O)c1ccc(F)cc1F	-67% (active)
CCOC(=O)C(Nc1ccccc1)C(=O)OCC	104%
O=C(CSc1nc2ccccc2[nH]1)c1ccc(N2CCOCC2)cc1	87.6%
NS(=O)(=O)Oc1ccc2nc(Nc3ccc(F)c(F)c3)ccc2c1	96.9%
COc1ccc(-c2oc3cc(O)cc(O)c3c(=O)c2OC)cc1O	-3.48% (active)
Cc1cnc(N)s1	102%
CCN(CC)CCCNc1ccc(C)c2sc3ccccc3c(=O)c12	-34.8% (active)
CCCCC[C@H]1C/C=C2/C(=O)C(Cl)=C[C@@H]2C/C=C\CCCC(=O)O1	-26.7% (active)
O=C(Nc1ccc(CN2CCOCC2)cc1)c1[nH]ncc1Nc1ncnc2sccc12	-25.6% (active)
COc1ccc2c(c1)/C(=C/c1sc(=S)n(Cc3ccco3)c1O)C=N2	3.03% (active)
C#CC[C@@H]1C[C@]2(C)[C@H]3CC=C4[C@H]5CC(C)(C)CC[C@]5(C(=O)NCCCCN)CC[C@@]4(C)[C@]3(C)CC[C@H]2C(C)(C)[C@H]1OC(C)=O	-39.7% (active)
O=C(NCc1ccco1)Nc1c(Cl)cc(Cl)cc1Cl	87.8%
NNC(=O)Cc1ccccc1	92.3%
Oc1ccc(N=Nc2ccc(N=Nc3ccccc3)cc2)cc1	83.1%
C=C1C(=O)O[C@H]2[C@H]1CC/C(COC(=O)/C=C\C(=O)NCc1ccc(Cn3c(=O)sn(CCCl)c3=O)cc1)=C\CC[C@@]1(C)O[C@@H]21	43%
O=C1NC(=O)/C(=C\c2ccco2)S1	108%
C=C1CCC2C3(C)COC(C)(C)OC3CCC2(C)C1C/C=C1/C(=O)OCC1OC(C)=O (stereo not given)	7.86% (active)
